Reference: PubChem BioAssay AID652154 (Broad Institute, 2013)
In all, about 360,000 compounds went through this assay and about 4,200 (1.2%) were called active. The sample holds actives, similar compounds and a random draw of the others, so the mix is not that of the screen.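 How the source made its calls: active means mean replicate inhibition at least 60% with every replicate also reaching 60%; inconclusive means only one of the two criteria is met; inactive means mean below 60% and not all replicates reaching 60%.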

Assay: inhibitors of PAX8-driven TPO luciferase reporter, primary screen, RMG-I cells, single concentration (AID 652154);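 further: luciferase light reporting Pax8 driven TPO promoter activity; plate controls were median of neutral control wells for no effect and mitoxantrone controls for full effect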
Details: SteadyGlo, 24 h, at 12.6 µM, stronger effect = higher value

Row | Structure (SMILES) | inhibition
1 | O=C(COC(=O)/C=C/c1cccc(Cl)c1)NCc1cccs1 | 6.69% (inactive)
2 | CCOC(=O)c1ccc(NC(=O)c2nc[nH]c2C(=O)N[C@@H](CCCCNC(=O)OC(C)(C)C)C(=O)OC(C)(C)C)cc1 | 11.1% (inactive)
3 | S=c1[nH]nc(-c2cccs2)n1/N=C/c1cn(-c2ccccc2)nc1-c1ccc(Cl)cc1 | 3.55% (inactive)
4 | CCOC(=O)Nc1ccc2c(c1)N(C(=O)CN1CCN3CCCC3C1)c1ccccc1CC2 (stereo not given) | -14.6% (inactive)
5 | COc1cc(OC)cc(C(=O)NCCSCc2ccco2)c1 | 3.2% (inactive)
6 | C=CCC[C@@H](Cc1ccc(F)cc1)C(=O)OC[C@H](Cc1c[nH]c2ccccc12)NC(=O)[C@@H](CC=C)CC(=O)N(CCO)Cc1ccccc1 | 75.3% (active)
7 | CC(C)NC(=O)N(C)C[C@H]1OCCCC[C@H](C)Oc2ccc(NC(=O)Nc3ccc(C(F)(F)F)cc3)cc2C(=O)N([C@H](C)CO)C[C@@H]1C | 93.7% (active)
8 | COc1ccc(S(=O)(=O)Nc2cccc3c2O[C@@H](CN(C)Cc2ccc(-c4ccccc4)cc2)[C@H](C)CN([C@H](C)CO)C3=O)cc1 | -16.5% (inactive)
9 | COc1ccc(NC(=O)Nc2ccc3c(c2)C(=O)N([C@@H](C)CO)C[C@H](C)[C@H](CN(C)CC2CCCCC2)O3)cc1 | -0.963% (inactive)
10 | C/C=C/c1ccc2c(c1)O[C@@H](CN(C)CC1CCOCC1)[C@@H](C)CN([C@H](C)CO)S2(=O)=O | -8.71% (inactive)
11 | Cc1noc(C)c1NC(=O)N(C)C[C@@H]1OCCCC[C@H](C)Oc2ccc(NC(=O)C3CCCCC3)cc2C(=O)N([C@H](C)CO)C[C@@H]1C | 9.59% (inactive)
12 | C[C@@H]1CN([C@H](C)CO)C(=O)c2cc(NC(=O)Nc3ccccc3)ccc2O[C@@H](C)CCCCO[C@H]1CN(C)Cc1ccc(C(F)(F)F)cc1 | 77.3% (active)
13 | C[C@@H]1CCCCO[C@H](CN(C)C(=O)Nc2ccc(C(F)(F)F)cc2)[C@H](C)CN([C@H](C)CO)C(=O)c2cc(NC(=O)Nc3ccc(C(F)(F)F)cc3)ccc2O1 | 17.5% (inactive)
14 | C[C@@H]1CCCCO[C@H](CN(C)S(=O)(=O)c2ccc(Cl)cc2)[C@H](C)CN([C@@H](C)CO)C(=O)c2cc(NS(=O)(=O)c3cccs3)ccc2O1 | 35.2% (inactive)
15 | NC1=CC(=O)C(=O)c2cccnc21 | 117% (active)
16 | C[C@H](CO)N1C[C@H](C)[C@@H](CN(C)S(=O)(=O)c2ccc(F)cc2)Oc2ccc(NC(=O)CCCCCC(=O)Nc3ccccc3N)cc2CC1=O | 26.9% (inactive)
17 | O=C(NC1CCC1)[C@@H]1[C@@H](CO)[C@@H]2Cn3c(ccc(/C=C/c4ccccc4)c3=O)[C@@H]2N1Cc1ccncc1 | 7.46% (inactive)
18 | C[C@@H]1CN([C@@H](C)CO)C(=O)Cc2cc(NC(=O)Nc3ccc(F)cc3)ccc2O[C@@H]1CN(C)C | -0.58% (inactive)
19 | C[C@@H]1CN([C@H](C)CO)C(=O)c2cccc(NC(=O)c3nc4ccccc4s3)c2O[C@H]1CN(C)S(=O)(=O)c1ccc(Cl)cc1 | 66.2% (active)
20 | COC(=O)[C@@]1(Cc2ccc(OC)cc2)[C@H]2c3cc(C(=O)N4CCCC4)n(Cc4ccc(OC(F)(F)F)cc4)c3C[C@H]2CN1C(=O)c1ccccc1 | 77% (active)
21 | Cc1ccc(S(=O)(=O)N(C)C[C@H]2OCCCC[C@H](C)Oc3ccc(N(C)C)cc3C(=O)N([C@H](C)CO)C[C@@H]2C)cc1 | 32% (inactive)
22 | CCCN(C)C[C@H]1OCCCC[C@@H](C)Oc2ccc(NC(=O)CCC(F)(F)F)cc2C(=O)N([C@H](C)CO)C[C@H]1C | 8.93% (inactive)
23 | Cc1oc2c(c1C(=O)N1CCOCC1)C(=O)c1ccccc1C2=O | 83.3% (active)
24 | CN1C(=O)c2cc(NC(=O)c3cscn3)ccc2OC[C@@H]2O[C@H](CC(=O)N3CCCCC3)CC[C@H]21 | -16.1% (inactive)
25 | CN(C(=O)CSc1nnc(C2CC2)n1C)C1CCCc2ccccc21 (stereo not given) | 8.2% (inactive)
